Experimental data as given in publication PMC11062922 (Nature Chemical Biology, 2023).

What was measured:
Parameters in all cases: species or system human, MV4-11 + K-562 + COLO205 + SK-N-BE2 + OVCAR-8
[1] = test system: AMPK-alpha2; conditions: compound concentrations: 100 nM and 1000 nM (sheet 'Samples')
[2] = test system: CIT; conditions: compound concentrations: 100 nM and 1000 nM (sheet 'Samples')
[3] = test system: CLK2; conditions: compound concentrations: 100 nM and 1000 nM (sheet 'Samples')
[4] = test system: CSNK2A1; conditions: read-out: Kinobeads Data; compound concentrations: 100 nM and 1000 nM (sheet 'Samples'); n = 1
[5] = test system: CSNK2A2; conditions: read-out: Kinobeads Data; compound concentrations: 100 nM and 1000 nM (sheet 'Samples'); n = 1
[6] = test system: DDR1; conditions: compound concentrations: 100 nM and 1000 nM (sheet 'Samples')
[7] = test system: DDR2; conditions: compound concentrations: 100 nM and 1000 nM (sheet 'Samples')
[8] = test system: DYRK1B; conditions: compound concentrations: 100 nM and 1000 nM (sheet 'Samples')
[9] = test system: EPHB1; conditions: compound concentrations: 100 nM and 1000 nM (sheet 'Samples')
[10] = test system: JAK2(JH1domain-catalytic); conditions: compound concentrations: 100 nM and 1000 nM (sheet 'Samples')
[11] = test system: LCK; conditions: compound concentrations: 100 nM and 1000 nM (sheet 'Samples')
[12] = test system: MAP3K4; conditions: compound concentrations: 100 nM and 1000 nM (sheet 'Samples')
[13] = test system: MEK5; conditions: compound concentrations: 100 nM and 1000 nM (sheet 'Samples')
[14] = test system: MERTK; conditions: compound concentrations: 100 nM and 1000 nM (sheet 'Samples')
[15] = test system: NEK2; conditions: compound concentrations: 100 nM and 1000 nM (sheet 'Samples')
[16] = test system: PKAC-beta; conditions: compound concentrations: 100 nM and 1000 nM (sheet 'Samples')
[17] = test system: SLK; conditions: compound concentrations: 100 nM and 1000 nM (sheet 'Samples')
[18] = test system: SYK; conditions: compound concentrations: 100 nM and 1000 nM (sheet 'Samples')
[19] = test system: TBK1; conditions: compound concentrations: 100 nM and 1000 nM (sheet 'Samples')
[20] = test system: TYK2(JH2domain-pseudokinase); conditions: compound concentrations: 100 nM and 1000 nM (sheet 'Samples')
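Further: kinobeads ε competition pulldown from cell lysate, compound preincubated 45 min at 4 °C, bound kinases quantified by LC–MS/MS relative to DMSO control.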

COc1cc(Nc2ncc3c(C)nc(-c4cc5ccccc5[nH]4)n3n2)cc(OC)c1OC [GW869516X]
no target: Kinobeads Data [1] | Kinobeads Data [2] | Kinobeads Data [3] | Kinobeads Data [6] | Kinobeads Data [7] | Kinobeads Data [8] | Kinobeads Data [9] | Kinobeads Data [10] | Kinobeads Data [11] | Kinobeads Data [12] | Kinobeads Data [13] | Kinobeads Data [14] | Kinobeads Data [15] | Kinobeads Data [16] | Kinobeads Data [17] | Kinobeads Data [18] | Kinobeads Data [19] | Kinobeads Data [20]
56 nM: potency estimated from few doses [5]
78 nM: potency estimated from few doses [4]
